# Assay results taken from PubChem BioAssay AID1159580 (chemical genetic matrix, 2015).
# Values joined by “and” are separate entries in the source; they are usually repeats but may differ in a detail not shown here. Identical values can stand only once. Out of some 5,500 compounds screened, about 2,000 (36%) were called active. Roughly 18% stayed inconclusive and do not appear here. Some of the results follow. A number with no mark means an inactive call. Rule as the data show it: active = normalized growth mostly below about 0.91 (no sharp cut-off); inconclusive = no clear call, values can overlap the other calls; inactive = mostly above about 0.92.
# Test: chemical genetic growth profiling, strain panel (AID 1159580);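 also: tested at 20 µM; growth read once vehicle control cultures reached saturation at 30 °C; 1 = growth at the plate median or of vehicle wells; lower values mean less growth of the strain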
# Conditions: S. cerevisiae deletion strains, growth OD
smiles,measurement,setting,value
NC(CO)C(=O)NNCc1ccc(O)c(O)c1O (configuration not stated),normalized growth,"locus YAL013W, strain DEP1, active compounds read low",0.941
same,normalized growth,"locus YAL021C, strain ccr4, active compounds read low",0.96
same,normalized growth,"locus YAL026C, strain drs2, active compounds read low",0.977
same,normalized growth,"locus YAL030W, strain snc1, active compounds read low",0.986
same,normalized growth,"locus YAL040C, strain CLN3, active compounds read low",0.967
same,normalized growth,"locus YBL061C, strain skt5, active compounds read low",0.999
same,normalized growth,"locus YBR009C, strain hhf1, active compounds read low",0.971
same,normalized growth,"locus YBR021W, strain FUR4, active compounds read low",1.02
same,normalized growth,"locus YBR023C, strain chs3, active compounds read low",0.984
same,normalized growth,"locus YBR171W, strain sec66, active compounds read low",0.996
same,normalized growth,"locus YBR229C, strain ROT2, active compounds read low",1.02
same,normalized growth,"locus YBR231C, strain swc5, active compounds read low",1
same,normalized growth,"locus YBR279W, strain paf1, active compounds read low",0.97
same,normalized growth,"locus YCL011C, strain gbp2, active compounds read low",0.946
same,normalized growth,"locus YCL016C, strain dcc1, active compounds read low",0.977
same,normalized growth,"locus YCL029C, strain bik1, active compounds read low",0.997
same,normalized growth,"locus YCL069W, strain vba3, active compounds read low",0.968
same,normalized growth,"locus YCR088W, strain abp1, active compounds read low",1
same,normalized growth,"locus YDL005C, strain med2, active compounds read low",1.01
same,normalized growth,"locus YDL035C, strain GPR1, active compounds read low",1.02
same,normalized growth,"locus YDL040C, strain nat1, active compounds read low",1.01
same,normalized growth,"locus YDL074C, strain BRE1, active compounds read low",0.98
same,normalized growth,"locus YDL101C, strain DUN1, active compounds read low",0.99
same,normalized growth,"locus YDL185W, strain tfp1, active compounds read low",1
same,normalized growth,"locus YDL192W, strain arf1, active compounds read low",0.998
same,normalized growth,"locus YDR001C, strain nth1, active compounds read low",0.982
same,normalized growth,"locus YDR069C, strain doa4, active compounds read low",0.966
same,normalized growth,"locus YDR101C, strain arx1, active compounds read low",0.971
same,normalized growth,"locus YDR137W, strain rgp1, active compounds read low",0.91
same,normalized growth,"locus YDR150W, strain NUM1, active compounds read low",1.03
same,normalized growth,"locus YDR159W, strain sac3, active compounds read low",1.02
same,normalized growth,"locus YDR162C, strain NBP2, active compounds read low",1.02
same,normalized growth,"locus YDR195W, strain ref2",1.03
same,normalized growth,"locus YDR297W, strain sur2, active compounds read low",0.994
same,normalized growth,"locus YDR318W, strain mcm21, active compounds read low",1
same,normalized growth,"locus YDR334W, strain swr1, active compounds read low",0.982
same,normalized growth,"locus YDR335W, strain msn5, active compounds read low",0.995
same,normalized growth,"locus YDR363W, strain ESC2, active compounds read low",0.968
same,normalized growth,"locus YDR388W, active compounds read low",0.99
same,normalized growth,"locus YDR392W, strain spt3, active compounds read low",1.03
same,normalized growth,"locus YDR502C, strain sam2, active compounds read low",0.988
same,normalized growth,"locus YEL003W, strain gim4, active compounds read low",0.981
same,normalized growth,"locus YEL037C, strain rad23, active compounds read low",0.98
same,normalized growth,"locus YEL061C, strain CIN8 (second series), active compounds read low",0.981
same,normalized growth,"locus YEL061C, strain CIN8, active compounds read low",1.01
same,normalized growth,"locus YER002W, strain NOP16, active compounds read low",1
same,normalized growth,"locus YER015W, strain faa2, active compounds read low",0.947
same,normalized growth,"locus YER016W, strain bim1, active compounds read low",0.994
same,normalized growth,"locus YER110C, active compounds read low",0.984
same,normalized growth,"locus YER111C, strain swi4, active compounds read low",0.966
same,normalized growth,"locus YER155C, strain BEM2 (second series), active compounds read low",1.08
same,normalized growth,"locus YER155C, strain BEM2, active compounds read low",1
same,normalized growth,"locus YER167W, strain BCK2, active compounds read low",1.02
same,normalized growth,"locus YFR010W, strain ubp6, active compounds read low",0.989
same,normalized growth,"locus YGL078C, strain dbp3, active compounds read low",0.993
same,normalized growth,"locus YGL086W, strain mad1, active compounds read low",0.993
same,normalized growth,"locus YGL167C, strain pmr1, active compounds read low",0.996
same,normalized growth,"locus YGL173C, strain kem1, active compounds read low",1.01
same,normalized growth,"locus YGL227W, strain vid30, active compounds read low",1.01
same,normalized growth,"locus YGL240W, strain doc1, active compounds read low",1.06
same,normalized growth,"locus YGL248W, strain PDE1, active compounds read low",1.01
same,normalized growth,"locus YGL253W, strain hxk2, active compounds read low",0.958
same,normalized growth,"locus YGR078C, strain PAC10, active compounds read low",0.995
same,normalized growth,"locus YGR135W, strain pre9, active compounds read low",0.994
same,normalized growth,"locus YGR229C, strain SMI1, active compounds read low",0.775 (active)
same,normalized growth,"locus YGR252W, strain gcn5, active compounds read low",0.986
same,normalized growth,"locus YHR013C, strain ard1, active compounds read low",0.987
same,normalized growth,"locus YHR027C, strain rpn1, active compounds read low",0.911 (active)
same,normalized growth,"locus YHR030C, strain SLT2, active compounds read low",1.02 and 1.05
same,normalized growth,"locus YHR079C, strain IRE1 (second series), active compounds read low",1
same,normalized growth,"locus YHR079C, strain IRE1, active compounds read low",1.06
same,normalized growth,"locus YHR094C, strain hxt1, active compounds read low",1.01
same,normalized growth,"locus YHR129C, strain ARP1, active compounds read low",1.01
same,normalized growth,"locus YHR142W, strain chs7, active compounds read low",0.964
same,normalized growth,"locus YHR200W, strain rpn10, active compounds read low",0.986
same,normalized growth,"locus YIL066C, strain RNR3, active compounds read low",1.03
same,normalized growth,"locus YIL073C, strain SPO22, active compounds read low",0.985
same,normalized growth,"locus YIL125W, strain kgd1, active compounds read low",0.995
same,normalized growth,"locus YIR030C, strain dcg1, active compounds read low",0.984
same,normalized growth,"locus YJL092W, strain hpr5, active compounds read low",0.996
same,normalized growth,"locus YJL095W, strain BCK1 (second series), active compounds read low",1
same,normalized growth,"locus YJL095W, strain BCK1, active compounds read low",1.01 and 1.05
same,normalized growth,"locus YJL115W, strain asf1, active compounds read low",1
same,normalized growth,"locus YJL129C, strain trk1, active compounds read low",1.06
same,normalized growth,"locus YJL134W, strain LCB3, active compounds read low",1.01
same,normalized growth,"locus YJL154C, strain vps35, active compounds read low",0.993
same,normalized growth,"locus YJL164C, strain tpk1, active compounds read low",0.953
same,normalized growth,"locus YJL166W, strain qcr8, active compounds read low",1.02
same,normalized growth,"locus YJL168C, strain set2, active compounds read low",1
same,normalized growth,"locus YJL187C, strain SWE1 (second series), active compounds read low",0.988
same,normalized growth,"locus YJL187C, strain SWE1, active compounds read low",0.983
same,normalized growth,"locus YJR043C, strain POL32, active compounds read low",1.02
